Compound activity: PubChem BioAssay, several laboratories
tim23-1 inh – tim23-1 yeast growth inhibition. 330,000 compounds, 1.3% hits. inhibition, % at 20 µM. AID 463212. S. cerevisiae tim23-1 growth, BacTiter-Glo luminescence, 24 h;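 active = growth inhibition of the mutant yeast at or above 50%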;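 also: temperature-sensitive mutant grown at 25 °C; plate controls were DMSO-treated mutant yeast for no effect and medium wells lacking yeast for full effect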
TIM10 inh – growth inhibitors of TIM10 yeast strain | S. cerevisiae TIM10 strain growth, BacTiter-Glo luminescence, 24 h | 330,000 compounds, 1.4% hits | inhibition, % at 10 µM;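 active = inhibition of 40% or more at the single tested concentration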;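 also: wild-type TIM10 isogenic control strain grown at permissive 25 °C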
NLRP3 yeast inh – NALP3 inhibition in yeast | Yeast reconstituted NLRP3/ASC/caspase-1, beta-gal luminescence, 24 h | inhibition, % at 10 µM | 330,000 compounds, 0.39% hits | AID 2825;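 active = inhibition of 50% or more; inactive = inhibition below 50%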;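 also: plate controls were induced DMSO wells for no effect and uninduced yeast grown without galactose for full effect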
SKKanGAS inh – inhibitors of SKKanGAS S. pyogenes growth in kanamycin (SK-promoter or general growth effect) | BacTiter-Glo, 6 h | inhibition, % at 7.5 µM | 300,000 compounds, 1.3% hits | AID 1662;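 active = mean replicate score, as percent of positive control median, at least 50; inconclusive = mean below 50 but one replicate at or above 50; inactive = mean and every replicate below 50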;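 also: strain carries kanamycin resistance gene driven by streptokinase promoter and grows in 40 µg/ml kanamycin; loss of luminescence reflects streptokinase promoter inhibition or plain growth inhibition; 0% = median of DMSO wells and 100% = positive control at its reference dose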
PfHsp90 set2 – reduces growth (ATP signal) of yeast expressing P. falciparum Hsp90; 310,000 compounds, 0.32% hits; S. cerevisiae expressing PfHsp90, BacTiter-Glo ATP, 48 h; yeast lacking PDR1 and PDR3 efflux regulators; AID 504621; inhibition, % at 9.4 µM;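 active = every replicate shows inhibition above about 80%, whatever the replicate mean, limit read from the data; inconclusive = mean inhibition reaches the set limit but some replicate falls short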;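 also: 0% = DMSO neutral controls and 100% = 20 µM radicicol positive controls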
tim10-1 inh – growth inhibitors of tim10-1 mutant yeast; S. cerevisiae tim10-1 ts strain growth, BacTiter-Glo, 24 h; inhibition, % at 20 µM; 330,000 compounds, 2.2% hits; AID 463190;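 active = inhibition of at least 40%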;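 also: mutant grown at 25 °C; 0% = DMSO wells with yeast and 100% = wells holding no yeast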
tim10-1 confirm – confirmation of tim10-1 mutant yeast growth inhibitors. 7,400 compounds, 56% hits. inhibition, % at 20 µM. S. cerevisiae tim10-1 ts strain growth, BacTiter-Glo, 24 h. shares compounds with tim10-1 inh;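 active = inhibition of yeast growth at or above a set limit in either of two repeat tests at 20 µM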;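 also: tim10-1 mutant grown at permissive 25 °C to find synthetic lethal compounds; 0% = DMSO yeast wells and 100% = medium wells without yeast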
The depositor's hits bear a star; u = inconclusive; x = no result shown. A selection: hits, their analogues and other compounds. The true share with any hit is near 4.6%.

SMILES	tim23-1 inh	TIM10 inh	NLRP3 yeast inh	SKKanGAS inh	PfHsp90 set2	tim10-1 inh	tim10-1 confirm
Cc1sc(NC(=O)c2ccco2)c(C(c2ccc(F)cc2)N2CCN(C)CC2)c1C (stereo not drawn)	18	35	-1	3	x	56*	30
CCCOc1ccc(CNC(=O)c2ccc3c(c2)N(CC)CCS3)cc1	7	-2	16	6	6	2	x
Cc1ccc(S(=O)(=O)c2ccc([N+](=O)[O-])o2)cc1	x	x	x	x	21	x	x
O=C(N/N=C/C(Cl)=C/c1ccccc1)c1ccncc1	2	9	10	-6	10	-14	x
O=C(COC(=O)c1cc(Br)ccc1O)Nc1cccnc1Cl	-2	-2	5	-9	25	8	x
Cc1oc2c(Cl)c(Cl)c(O)c(CN(C)C)c2c1C(=O)c1ccc(Cl)cc1	45	38	18	39	-5	49*	53*
O=C(Nn1cnc2ccccc2c1=O)c1ccc([N+](=O)[O-])cc1	9	21	0	-13	7	13	x
CCN1CCN(C(=O)c2ccc3c(c2)c(C)c(C)n3Cc2ccccc2)CC1	14	3	-4	0	22	19	x
CCOC(=O)/C=C/C(=O)N1CCc2ccccc21	32	20	14	-1	23	47*	40*
CCN(CC(=O)Nc1ccc(Cl)c(S(=O)(=O)N(C)C)c1)CC(=O)NC(C)C	1	-6	1	-15	-14	7	x
O=C(Nc1nc(-c2ccco2)c(-c2ccco2)s1)c1ccc(F)cc1F	25	16	5	x	12	40*	43*
O=C(NCc1cccnc1)c1ccc(-c2cc(Cl)ccc2Cl)o1	33	15	17	-13	-14	40*	30
COc1ccc(-c2n[nH]c(C)c2-c2cscn2)c(O)c1	9	10	8	1	-57	1	x
Cc1ccc(-n2cc(-c3ccc([N+](=O)[O-])cc3)[nH]c2=S)c(C)c1	44	40	4	5	8	46*	35*
Cn1nc(C(F)(F)F)c(C(=O)Nc2ccc(F)cc2F)c1Sc1cccc(Cl)c1	27	17	-9	15	-1	44*	34*
CCCCN(C(=O)c1c(-c2ccccc2)noc1C)c1c(N)n(CCC)c(=O)[nH]c1=O	-12	4	15	x	-22	-5	x
CC(NC(=O)c1cccc(Cl)c1)C1CC2CCC1C2 (stereo not drawn)	38	19	4	3	-18	45*	35*
CCOC(=O)c1cnc2ccc(OCC)cc2c1NCc1ccccc1OC	26	16	18	-2	9	43*	34*
Cc1ccc(-n2c(CNc3ccc(C)c(Cl)c3)n[nH]c2=S)cc1	42	38	27	-7	-6	41*	9
Cc1nnc(NC(=O)C2COc3ccccc3O2)s1 (stereo not drawn)	10	4	-4	0	x	5	x
CC1Oc2ccccc2C=C1/C=N/Nc1ccc(C(=O)O)cc1 (stereo not drawn)	-1	-50	23	-23	72	-24	x
Cc1cccc(OCC(=O)NCCCNC(=O)c2ccco2)c1	4	-17	14	1	1	3	x
COc1ccccc1C(=O)Nc1ccccc1N1CCN(C(=O)c2ccc(Cl)cc2)CC1	44	29	14	22	-29	47*	17
COCCN1Cc2cccc(C(=O)Nc3ccc(C)cc3)c2C1=O	23	17	13	11	2	43*	28
S=c1[nH]nc(C23CC4CC(CC(C4)C2)C3)n1Cc1ccco1	24	22	14	4	22	40*	25
Cc1cccc(Nc2ncccc2C(=O)NCc2cccs2)c1C	41	37	6	6	-13	52*	34*
COC(C[C@@H](O)[C@H](C)[C@@H](O)COCc1ccccc1)OC	7	7	-2	2	3	4	x
COc1cccc(OCC(=O)NC2CCS(=O)(=O)C2)c1 (stereo not drawn)	3	-1	15	x	-7	-3	x
COc1cc2c(cc1OC)CN(C(=O)c1ccncc1)CC2	16	-8	-14	-7	4	12	x
